In the library only some 2.9% were active in any assay of this set; here they are far more common.
PAFAH1B3 inh: inhibitors of human PAFAH1B3; Q15102; recombinant PAFAH1B3, FP-rhodamine probe, fluorescence polarization; inhibition, % at 3.39 µM; actives 0.28% (n = 340,000); AID 492972;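 active = inhibition above the screen-wide average of all tested compounds plus 3 SD, cut at about 25% in these data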;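 note: 0% = enzyme with DMSO only and 100% = wells lacking PAFAH1B3 protein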
PAFAH1B2 inh: blocks human PAF acetylhydrolase 1b catalytic subunit 2. actives 1.2% (n = 340,000). inhibition, % at 3.39 µM. P68402. recombinant PAFAH1B2, FP-rhodamine activity probe, fluorescence polarization;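 active = inhibition above the mean of all tested compounds plus 3 SD, cut at about 24% in these data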;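 note: 0% = enzyme with DMSO and 100% = wells lacking PAFAH1B2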
PAFAH2 FP inh: inhibitors of human PAFAH2; Q99487; recombinant PAFAH2, FP-rhodamine activity probe, fluorescence polarization; inhibition, % at 3.39 µM; actives 0.99% (n = 340,000); AID 492956;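 active = inhibition above the mean over all tested compounds plus 3 SD, cut at about 30% in these data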;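 note: inhibitors block probe labeling of enzyme so polarization drops; 0% = enzyme with DMSO and 100% = wells lacking PAFAH2 protein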
LYPLA1 counter: LYPLA1 (human) inhibition in PME1 counter-screen | recombinant LYPLA1, FP-Rh probe fluorescence polarization | inhibition, % at 5.9 µM | O75608 | actives 0.16% (n = 320,000);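 active = inhibition above the mean of all tested compounds plus 3 SD, set per campaign, cut at about 14% in these data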;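 note: inhibitors block serine hydrolase probe labeling of LYPLA1 so polarization falls; 0% = enzyme with DMSO and 100% = wells lacking LYPLA1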
LYPLA2 inh: counter-screen for PME1 inhibitors: inhibitors of human LYPLA2; AID 2177; inhibition, % at 5.9 µM; recombinant LYPLA2, FP-Rh probe fluorescence polarization; O95372; actives 0.38% (n = 320,000);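 active = inhibition above the screen-wide mean plus 3 SD, limit set per campaign, cut at about 26% in these data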;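 note: 0% = LYPLA2 with DMSO and 100% = wells lacking LYPLA2 enzyme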
Target sequence (O95372 whole entry, looked up): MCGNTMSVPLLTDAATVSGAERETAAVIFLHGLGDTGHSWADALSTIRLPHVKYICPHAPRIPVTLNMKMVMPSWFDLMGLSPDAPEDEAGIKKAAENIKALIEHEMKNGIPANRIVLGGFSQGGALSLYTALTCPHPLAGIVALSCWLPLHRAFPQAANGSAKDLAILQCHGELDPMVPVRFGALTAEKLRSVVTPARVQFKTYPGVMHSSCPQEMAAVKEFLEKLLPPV
pPAFAH FP inh: pPAFAH (human) enzyme inhibition. inhibition, % at 3.39 µM. recombinant pPAFAH, FP-rhodamine probe fluorescence polarization. actives 1.5% (n = 330,000);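 active = inhibition above the mean inhibition across the screen plus 3 SD, cut at about 25% in these data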;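 note: inhibitors block binding of the rhodamine activity-based probe so polarization drops; 0% = enzyme with DMSO and 100% = wells lacking pPAFAH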
* hit, by the source's call; · = no result shown.

SMILES	PAFAH1B3 inh	PAFAH1B2 inh	PAFAH2 FP inh	LYPLA1 counter	LYPLA2 inh	pPAFAH FP inh
COc1ccc2nc(NC(=O)c3ccoc3C)sc2c1	4	2	2	-5	-7	0
Cc1ccc(-c2cc(-c3ccco3)c3c(N)c(C(=O)NN)oc3n2)cc1	13	5	22	-4	5	32*
CC(Oc1cccc(Cl)c1)C(=O)NCc1ccc(S(N)(=O)=O)cc1 (stereo unspecified)	-1	8	12	0	4	1
COc1ccc(OC)c(NC(=O)CC2SC(=N)N(c3ccccc3)C2=O)c1 (stereo unspecified)	6	0	4	-1	6	-2
O=C(Cc1cccs1)N/N=C/C=C/c1ccco1	1	6	6	-5	-6	25*
COc1cc(C)nc(SCC(N)=O)n1	8	3	4	0	10	-1
COC(=O)c1ccc(CNC(=O)COC(=O)c2ccccc2-c2ccccc2)cc1	8	5	0	0	3	7
COc1cc(CNC(=O)CCCCCCC(C)C)ccc1O	6	3	3	-1	1	26*
COc1cc(/C=N/NC(=O)c2sc3nc(C)cc(C)c3c2N)ccc1O	·	·	·	3	5	31*
CCCNC(=O)COC(=O)c1ccc(-c2ccccc2)cc1	-1	-1	60*	-1	3	25*
O=C(O)C1Nc2c(C(F)(F)F)ccc(Cl)c2C2C=CCC12 (stereo unspecified)	11	1	5	2	6	15
O=C(CN1CCN(C(=O)c2cccc(S(=O)(=O)N3CCCC3)c2)CC1)Nc1ccccc1Cl	4	4	3	-2	4	0
CN(C(=O)COC(=O)C12CC3CC(CC(Cl)(C3)C1)C2)C1(C#N)CCCCC1	5	24*	6	0	-4	-4
O=C1OC(c2ccco2)=N/C1=C\c1ccc(-c2cccc(C(F)(F)F)c2)o1	3	1	10	2	-5	27*
O=Cc1cccc(OC(=O)/C=C/c2ccco2)c1	9	5	15	3	5	30*
Cc1cccc(C2=NN(c3ccc(Br)cc3)[C@@H](C(=O)N3CCOC3=O)[C@@H]2c2ccc(F)cc2)c1	6	-7	-2	-2	-1	30*
O=C1C(=O)N(CNc2ccccn2)c2ccccc21	4	2	9	-4	-9	29*
CCCCC(=O)NC(c1ccco1)c1cc(Cl)c2cccnc2c1O (stereo unspecified)	8	4	7	-6	-3	29*
CCN(C(=O)CSc1nc2ccccc2n1CC(C)C)c1c(N)n(Cc2ccccc2)c(=O)[nH]c1=O	16	0	3	·	·	·
CC(C)NC(=O)COC(=O)c1ccc(Oc2ccccc2)cc1	7	4	67*	-1	0	26*
CCOc1cccc(CNCCO)c1OCc1ccc(Cl)cc1Cl	1	6	0	-5	-2	-1
COc1ccc(C2c3ccc(O)cc3Oc3ncn(Cc4ccccc4)c(=N)c32)cc1OC (stereo unspecified)	32*	32*	46*	-4	-1	-4
COC(=O)C1CCN(C(=O)c2cc(-c3ccc(Cl)s3)nc3ccccc23)CC1	2	1	4	0	8	1
Nc1nc(-c2cccc(Br)c2)cs1	8	8	-3	-2	-2	5
CC(=O)Oc1ccc2c(C)cc(=O)[nH]c2c1	3	-3	3	-1	-2	5
CCCCC1OC23CCCCC2C(C#N)(C(=N)O3)C1(C#N)C#N (stereo unspecified)	26*	30*	36*	5	2	5
